# Assay outcomes deposited in PubChem by The Scripps Research Institute Molecular Screening Center.
# ADAM17 inh: inhibits human ADAM17; P78536; recombinant ADAM17, EDANS/DABCYL FRET peptide cleavage; inhibition, % at 6.95 µM; actives 0.83% (n = 370,000);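 active = inhibition above the mean of compounds lying between control limits plus 3 SD, set per campaign, cut at about 8.5% in these data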;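 also: 0% = DMSO-only wells as the low control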
# PLCg1 inh: PLC-gamma1 (human) inhibition, primary screen | purified PLC-gamma1, fluorogenic substrate, fluorescence | inhibition, % at 12.2 µM | actives 0.84% (n = 370,000) | P19174; in the data active = inhibition above about 9.5%
# PLCb3 inh: PLC-beta3 (human) inhibition, primary screen. actives 0.18% (n = 370,000). Purified PLC-beta3, fluorogenic substrate, fluorescence. AID 720704. Q01970. inhibition, % at 12.2 µM;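 also: 0% = median of compound wells on plate and 100% = full blocker control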
# ADAM10 inh: inhibitors of human ADAM10. recombinant ADAM10, EDANS/DABCYL FRET peptide cleavage, 3 h. actives 0.62% (n = 370,000). O14672. inhibition, % at 7 µM;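 active = inhibition above a per-campaign cutoff equal to the mean of compounds falling between control-based bounds plus 3 SD, cut at about 20% in these data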;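 also: 0% = DMSO wells while the 100% control is not disclosed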
# KLK7 zymogen act: proKLK7 (human) activation, primary screen; purified proKLK7, EDANS-DABCYL substrate fluorescence; 100% is mature enzyme control, 0% vehicle; P49862; actives 0.9% (n = 370,000); activation, % at 7 µM; AID 652039;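 active = activation above the mean of all tested compounds plus 3 SD, computed per campaign excluding outliers beyond control limits, cut at about 13% in these data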
# PLCg1 ctr: PLC-gamma1 inhibition, counter-screen for PLC-beta3 hits. AID 743258. purified PLC-gamma1, fluorogenic substrate, fluorescence. actives 3.1% (n = 3,300). shares compounds with PLCg1 inh. inhibition, % at 12.3 µM; in the data active = inhibition above about 9.5%
# PLCb3 confirm: confirmation of human PLC-beta3 inhibitors | shares compounds with PLCg1 inh | purified PLC-beta3, fluorogenic substrate fluorescence | inhibition, % at 12.3 µM | actives 1% (n = 3,300) | AID 743261
# * = called active by the depositor; / = no result shown. The list is not random: actives were taken first. Their share in the collection is about 2.9%. Rule as the data show it, unless noted: active = inhibition above about 11%; inactive = the rest.
SMILES,ADAM17 inh,PLCg1 inh,PLCb3 inh,ADAM10 inh,KLK7 zymogen act,PLCg1 ctr,PLCb3 confirm
Cc1cc2c(cc1C)-n1nnnc1C(N(C)CCc1ccccc1)C(=O)N2 (stereo not drawn),-3,-7,-8,-12,0,/,/
O=C1NC(=O)C(=Cc2ccccc2)N1,-2,8,11*,-2,0,0,4
O=C(Nc1cccc(O)c1)C1CC(c2c(F)cccc2Cl)=NO1 (stereo not drawn),-5,-1,-5,2,-1,/,/
CC1C(c2ccccc2)OCCN1C(=S)NC(=O)c1ccccc1 (stereo not drawn),4,1,15*,-7,0,-6,-1
COC(=O)C1CN(Cc2ccccc2)CCS(=O)(=O)N1Cc1cn(Cc2ccccc2)nn1 (stereo not drawn),-2,3,0,-2,1,/,/
CC(=O)Nc1cccc(-c2csc(C(O)c3ccccc3)n2)c1 (stereo not drawn),2,6,-1,-4,-6,/,/
CCN(CC)CCCNC(=O)C1CCC(=O)N(c2ccc(OC)cc2)C1c1ccc(F)cc1 (stereo not drawn),-6,12*,0,-11,0,6,3
NC1=NC2(CCN(Cc3ccccc3)CC2)n2c(nc3ccccc32)N1,4,12*,4,6,0,-2,-5
Cc1ccc(-c2nnc(SCC(=O)NC3CCCC3)n2N)cc1,8,12*,9,4,0,-3,0
Nc1nnnn1/N=C/c1ccc(F)cc1,-6,-1,3,-8,0,/,/
CC1CCN(C(=O)CSc2nc3c(cnn3-c3ccccc3)c(=O)[nH]2)CC1,0,0,0,-13,-1,/,/
Cc1csc(=O)n1CC(=O)OCC(=O)Nc1ccc(F)c(F)c1F,1,1,3,2,0,/,/
O=C(NCc1ccccc1)C1=C[C@@H](c2ccc(Br)cc2)C[C@@H](OCc2ccc(CO)cc2)O1,7,1,1,15,0,/,/
COC(=O)c1cc(C(c2ccccc2O)C2CCCO2)n2cccc(C(C)(C)C)c12 (stereo not drawn),-66,-110,-135,-261,-9,/,/
CCC(C)[C@H](NC(=O)[C@@H]1Cc2ccccc2CN1)C(=O)NCc1ccc(C)cc1 (stereo partly drawn),7,9.8*,-5,-7,0,0,-1
CN(C)S(=O)(=O)c1ccc(/C(O)=C2/C(=O)C(=O)N(Cc3cccnc3)C2c2ccncc2)cc1 (stereo not drawn),0,0,2,-4,0,/,/
COC(=O)[C@]12C[C@H](CC(=O)NCc3cccc4ccccc34)C(=O)N(CCC3=CCCCC3)C1=C[C@H](C1CCCC1)O[C@@H]2C,0,-1,0,2,0,/,/
O=C(c1cnc2c(c1)COc1ccc(Cl)cc1-2)c1ccccc1O,-1,12*,2,1,1,-25,-24
CC(=O)c1cc(-c2cc(C(F)(F)F)cc(C(F)(F)F)c2)c(=O)n2c1CCC2,-5,0,0,-10,0,/,/
O=C(NC(=S)Nc1cccc(Cl)c1N1CCOCC1)c1cccs1,-2,9.9*,-2,-1,0,1,1
COC(=O)[C@]1(CNC(=O)C(C)(C)C)CC(=O)N(Cc2ccc(Cl)cc2)[C@@H]1c1ccc(OC)cc1,3,3,5,8,0,/,/
CCOC(=O)CC[C@@H]1CC[C@]2(CCCN(Cc3ccc(Cl)cc3)C2)O1,-3,-1,-5,-16,0,/,/
O=C(NCCOc1ccccc1)c1ccc2c(c1)OCO2,2,13*,3,-2,0,0,-3
CCOC(=O)c1c(C)[nH]c(C(=O)COC(=O)c2oc3ccccc3c2C)c1C,2,10*,4,0,0,-5,-4
CN(CC(=O)Nc1cccc(F)c1)C(=O)c1cc(S(=O)(=O)N2CCN(c3ccccc3)CC2)ccc1Cl,4,-1,-5,9,0,/,/
SMILES,ADAM17 inh,PLCg1 inh,PLCb3 inh,ADAM10 inh,KLK7 zymogen act,PLCg1 ctr,PLCb3 confirm
O=C(COc1ccccc1)OCc1cc(-c2ccco2)on1,-6,0,-11,-8,0,/,/
CC(C)(C)OC(=O)N1CCN(C(=O)c2[nH]cnc2C(=O)Nc2cccc(Cl)c2)CC1,-2,9.7*,1,2,0,-5,-3
CCc1nc2nc(C)c(NS(=O)(=O)c3ccc(F)cc3)c(=O)n2[nH]1,3,11*,8,-3,-1,-2,1
O=C(COc1ccccc1)N1CCN(c2ccc([N+](=O)[O-])c(N3CCCCC3)c2)CC1,7,12*,3,13,0,0,3
Cc1ccc(O)c(C(=O)c2cnc3c(c2)COc2ccccc2-3)c1,-1,14*,-5,3,1,-15,-11
CCC(C)NC(=O)C1CCC(=O)N(c2cc(OC)c(OC)c(OC)c2)C1c1ccc(OC)cc1 (stereo not drawn),-3,-1,1,-7,0,/,/
CCOC(=O)c1csc(-c2ccc(OC)c(OC)c2)n1,-1,-2,-1,-1,0,/,/
O=C(Nc1ccc(F)c(Cl)c1)c1nsc(Cl)c1Cl,6,11*,6,1,1,-9,-8
O=C(COC(=O)c1n[nH]c2ccccc12)Nc1ccc(S(=O)(=O)N2CCCC2)cc1,3,11*,5,-3,0,2,-1
Cc1cc(-n2c(C)cc(C(=O)CSc3nnc4sc5ccccc5n34)c2C)no1,4,4,11*,7,1,-5,-3
CCOc1ccc(NC(=O)C2CCN(S(=O)(=O)c3cccnc3)CC2)cc1,4,12*,7,9,0,-2,-2
COC(=O)[C@]12C[C@H](CC(=O)N3CCCCC3)C(=O)N(CCC3=CCCCC3)C1=C[C@H](C1CCCC1)O[C@@H]2C,-8,11*,-7,-11,0,1,-1
O=C(CCN1CCN(c2ccccc2F)CC1)Nc1ccccc1F,4,11*,6,11,0,-3,-1
CC(C)[C@H](NC(=O)c1ccccc1)C(=O)OCc1nnc(-c2ccccc2)o1,-3,12*,-5,5,0,-3,-1
CC1CCN(c2ccc(C(=O)O)cc2NS(=O)(=O)c2ccc(F)cc2)CC1,0,2,-1,-4,1,/,/
CCOc1ccc(-n2nnnc2SCC(=O)Nc2cccc(O)c2)cc1,5,13*,4,10,0,-3,-3
